The structures appear in SMILES notation. The whole screen tested about 86,000 compounds, of which about 1,400 (1.6%) were called active. This excerpt belongs to a sample that is enriched for actives. Values without a mark were called inactive. Cut-off read from the data, not from the text of the source: active = inhibition above about 50%; inactive = the rest.

Chain of Estrogen receptor (Homo sapiens) (P03372 whole entry, looked up, the tested form may be a part): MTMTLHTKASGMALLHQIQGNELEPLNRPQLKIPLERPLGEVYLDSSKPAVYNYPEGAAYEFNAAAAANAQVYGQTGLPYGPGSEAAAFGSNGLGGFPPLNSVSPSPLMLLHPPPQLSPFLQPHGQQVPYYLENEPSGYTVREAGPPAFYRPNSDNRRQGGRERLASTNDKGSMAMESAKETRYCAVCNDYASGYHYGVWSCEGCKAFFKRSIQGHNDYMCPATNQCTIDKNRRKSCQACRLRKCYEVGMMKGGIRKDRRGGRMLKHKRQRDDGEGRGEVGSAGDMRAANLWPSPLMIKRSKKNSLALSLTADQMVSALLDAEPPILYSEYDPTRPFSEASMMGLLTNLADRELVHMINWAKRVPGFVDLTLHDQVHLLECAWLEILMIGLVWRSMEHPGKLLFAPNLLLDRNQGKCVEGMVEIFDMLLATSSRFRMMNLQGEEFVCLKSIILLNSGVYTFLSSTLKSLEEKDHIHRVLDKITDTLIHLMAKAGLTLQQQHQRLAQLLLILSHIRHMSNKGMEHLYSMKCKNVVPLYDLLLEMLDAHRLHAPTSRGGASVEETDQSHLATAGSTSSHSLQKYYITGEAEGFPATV

The experiment has as its target Estrogen receptor (Homo sapiens) (UniProt P03372). The experiment can be described thus: ERα–SRC-1 coactivator interaction inhibitors, primary screen, biochemical, TR-FRET, ERα LBD, estradiol-bound (AID 629).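 Note: 0% = receptor plus peptide control and 100% = peptide only without receptor.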 To be noted: TR-FRET ER-alpha LBD / SRC-1 peptide, at 25.6 µM, hits give high values. A general note: Time-resolved FRET reads energy transfer from a long-lived donor to a nearby acceptor.
Usually inhibition stands for the relative decrease from the control value, in per cent. Take `COc1ccc(C(=O)N2CC3(C)CC2CC(C)(C)C3)cc1OC` (stereo unspecified): the inhibition was -3.82%. `COc1ccc(CCn2c(=N)c(C(=O)NCc3ccco3)cc3c(=O)n4cccc(C)c4nc32)cc1`: the inhibition is 65.7% [fluorescence artefact?] (active).

Take `Cc1nc2ccc(C(=O)N3CCN(c4ccccc4)CC3)cc2s1`: the inhibition is -14.9%. As to `CC1CCCCC1NC(=O)C1CCCN1S(=O)(=O)c1cccc2nsnc12` (stereo unspecified), the inhibition is 11.2%. Consider `O=C(Nc1nncs1)c1cccc(S(=O)(=O)N2CCCCC2)c1`, for which the inhibition was -7.35%. The same measure for `O=C(NCc1ccccn1)c1cc2ccccc2oc1=O`: -3.07%. To `NC1=NC(=O)C2(COC(c3ccccc3Cl)OC2)S1` (stereo unspecified) belongs -0.98%; to `O=C(NCc1ccccn1)c1ccc2nc(-c3ccco3)c(-c3ccco3)nc2c1`, 88% [fluorescence artefact?] (active); to `O=C(CN1CCN(S(=O)(=O)c2ccc(F)cc2)CC1)Nc1ccccc1F`, 64.5% [fluorescence artefact?] (active). The same measure for `CCOc1nc(-c2ccc(OC)cc2)ccc1-c1noc(-c2cc(OC)c(OC)c(OC)c2)n1`: 9.34%. For `CCNCCC(=O)N1c2ccccc2Sc2ccc(NC(=O)OCC)cc21`, the inhibition is -22%. On to `CC(C)CCNC(=O)CC1C(=O)N(Cc2ccccc2)C(C)c2nc3ccccc3n21` (stereo unspecified), for which the inhibition is -8.13%. To `CN1CCc2c(sc3c2c(NCc2ccco2)nc2nnnn23)C1` belongs 84.9% [fluorescence artefact?] (active). To `CC(C)n1c(-c2cccs2)nc2ccccc21` belongs -8.49%. The same measure for `COc1ccc(C(=O)Nc2nc(-c3ccc(S(=O)(=O)N4CCOCC4)cc3)cs2)cc1`: 3.26%; for `CCOc1ccc2cc(C#N)c(SCC(=O)OC)nc2c1`: 17.3%; for `c1ccc(-c2nc(NCc3ccco3)c3ccccc3n2)cc1`: 2.5%.

Regarding `COC(=O)c1cc2nc(-c3ccccc3)cc(C(F)(F)F)n2n1`, the inhibition is -12%. Take `O=C(c1cc2sccc2n1Cc1ccc(F)cc1)N1CCc2ccccc21`: the inhibition was -24.7%. As for `COc1ccc(Cl)cc1NC(=O)c1oc(C)nc1C`, the inhibition is 53.9% (active).

Consider `Cn1c(=NC(=O)c2cnccn2)sc2ccccc21`, for which the inhibition was 56.8% [fluorescence artefact?] (active). On to `O=C(CCN1c2ccccc2Sc2ccccc21)Nc1ccccc1`, for which the inhibition is -1.92%. For `CC1CCc2c(sc(NC(=O)c3ccc(Cn4cc(Br)cn4)o3)c2C(N)=O)C1` (stereo unspecified), the inhibition was 50.6% (active).

Take `CCOc1ccc(-c2nnc(-c3ccco3)o2)cc1`: the inhibition was -0.96%. For the compound `CCCCCN1CC(O)=C(c2ccccc2)C1=N`, the inhibition is 2.06%. Take `Fc1ccc(-c2ccc(-c3nn4c(-c5ccco5)nnc4s3)o2)cc1`: the inhibition was 69.7% [fluorescence artefact?] (active). `O=C(NCC(=O)N(Cc1cccs1)C(C(=O)NC1CCCCC1)c1ccco1)c1cccs1` (stereo unspecified): the inhibition was -0.84%.

For `Cc1ccnc(N2C(=O)c3ccccc3C2Nc2ccc3c(c2)OCCO3)c1` (stereo unspecified), the inhibition was 1.59%. The same measure for `CS(=O)(=O)N(CC(=O)N1CCN(Cc2ccc3c(c2)OCO3)CC1)c1ccc2c(c1)OCO2`: 2.04%; for `N#CC1=C(N)Oc2c(sc3ccccc23)C1c1ccco1` (stereo unspecified): 85.9% [fluorescence artefact?] (active); for `CC(C)(C)C(=O)Cn1c(NCCO)nc2ccccc21`: -7.55%. Regarding `O=C(/C=C/NNC(=O)c1cccc(Br)c1)c1ccccc1`, the inhibition was -3.8%. To `O=S(=O)(Cc1cc(Sc2ccccc2)nc(-c2ccccc2)n1)c1ccccc1` belongs -0.05%; to `O=C(Cn1cc(C(=O)c2cccs2)c2ccccc21)NCc1cccs1`, 4.67%.

For the compound `Cc1cccc(C(=O)Nc2ccccc2N2CCN(c3ccc(F)cc3)CC2)c1`, the inhibition is -12.2%. With `c1ccc(-c2cc(-c3nnc4sc(-c5ccccn5)nn34)[nH]n2)cc1`, the inhibition is 54.2% [fluorescence artefact?] (active). To `CN(C)c1ccnc2sc3c(=O)n(-c4ccc(Cl)cc4)cnc3c12` belongs 42.5%; to `COCCCn1c(Cc2csc(Nc3cccc(Cl)c3)n2)nnc1SCC(=O)OC1CCCCC1`, 67.4% [fluorescence artefact?] (active). With `CCN(CC)C(=O)CSc1nc2ccccc2o1`, the inhibition was -2.4%.

With `O=C(Nc1ccc2c(c1)OCCO2)C(c1ccc(F)cc1)N1CCCCC1` (stereo unspecified), the inhibition is 1.74%.

`COc1ccc(-c2nnc(SCC(=O)c3ccco3)n2-c2ccccc2)cc1`: the inhibition was 11%. For `CC(C)(C)c1ccc(OC2=CS(=O)(=O)c3ccccc32)cc1`, the inhibition was -1.62%. With `O=C(NCc1ccco1)c1cccn2c(=O)c3cc(Br)ccc3nc12`, the inhibition is 56.4% [fluorescence artefact?] (active). To `Cc1nc(C)c(C(=O)Nc2ccc(C)c(F)c2)o1` belongs 13.3%; to `Cc1nc(NNC(=O)c2ccccc2)cc(-c2ccccc2)n1`, -1.45%; to `CCCc1nc(NCc2ccc3c(c2)OCO3)c2nnn(Cc3ccccc3Cl)c2n1`, 0.25%. To `O=C(Cc1ccccc1)Nc1c(C(=O)N2CCCCCC2)cnn1-c1ccccc1` belongs -5.17%; to `O=C(Nc1ccc(Oc2ccccc2)cc1)c1ccco1`, 0.33%; to `O=C(COC(=O)C12CC3CC(CC(C3)C1)C2)NCc1ccco1`, 21%. The same measure for `COc1ccc(Cc2nnc(NS(=O)(=O)Cc3ccccc3)s2)cc1`: -16.5%. `O=C(CSc1nnc(-c2cccnc2)n1CCc1ccccc1)NCc1ccccc1`: the inhibition was -17.8%. Turning to `CCSc1ccccc1C(=O)NCc1ccc(OC)cc1`, the inhibition is -6.6%. Take `CCc1nnc(NC(=O)CSc2nc3ccccc3c(=O)n2CCCOC)s1`: the inhibition is 14.8%. To `Cc1cccc(NC(=O)Cn2cc(C(=O)c3ccco3)c3ccccc32)c1` belongs 52.3% (active); to `Cc1cccn2c(=O)c(/C=C(\C#N)S(=O)(=O)c3ccc(Cl)cc3)c(N3CCC(C(N)=O)CC3)nc12`, -0.02%.

As for `N#CC(=C1CCCC1)c1nc(-c2ccc(Cl)cc2)cs1`, the inhibition was -5.55%. To `CCCCNC(=O)C1(c2ccc(OC)cc2)CCOCC1` belongs 25.4%. Regarding `CCOC(=O)C1=C(C)NC(SC)=NC1c1ccccc1` (stereo unspecified), the inhibition was -2.42%. Regarding `CCOC(=O)N1CCN(C(c2cccnc2)c2ccc3cccnc3c2O)CC1` (stereo unspecified), the inhibition is 53.3% [fluorescence artefact?] (active). As for `COC(=O)CSc1nc(C)c2ccc(OC)cc2n1`, the inhibition was -6.48%. As to `Oc1c(C(c2ccccn2)N2CCOCC2)ccc2cccnc12` (stereo unspecified), the inhibition is 70% [fluorescence artefact?] (active). For the compound `CCC(C)n1[nH]c(=O)cc1N` (stereo unspecified), the inhibition was 60.4% (active). On to `CS(=O)(=O)n1nc(-c2ccccc2)nc1NCc1ccco1`, for which the inhibition was -3%.

As to `CNC(=O)c1c(NC(=O)c2ccc(S(=O)(=O)N3CCOCC3)cc2)sc2c1CCC2`, the inhibition is 94.5% [fluorescence artefact?] (active). To `CN(Cc1ccccc1)C(=O)COc1ccccc1` belongs 21%. In the case of `O=C(Nc1ccccc1)Nc1ccccc1C(=O)NCc1ccco1`, the inhibition is -4.11%.

`COC(=O)c1cccc(N(C(=O)c2ccco2)C(C(=O)NC2CCCC2)c2ccco2)c1` (stereo unspecified): the inhibition was -14.6%. With `Cn1c2ccccc2c2c(C(=O)N3CCN(c4ccc(F)cc4)CC3)cn(C3CCCC3)c(=O)c21`, the inhibition is 8.84%. For `Cc1cc(C)nc(N2CCN(c3ncnc4c3oc3ccccc34)CC2)n1`, the inhibition was 16.1%.

Turning to `Cc1nnc2sc(-c3ccco3)nn12`, the inhibition is 0.95%. For `CCc1nc(N2CCN(c3nc(C)cc(C)n3)CC2)c2oc3ccccc3c2n1`, the inhibition is 49.1%. As to `Oc1ccc(-c2onc3ccc(Cl)cc23)cc1`, the inhibition was 2.22%. As for `COc1ccc(-c2nnc(SCC(=O)c3ccc4c(c3)OCCO4)o2)cc1`, the inhibition is 22.7%.

`CC(=O)NC1=NN(C(C)=O)C(C)(c2ccc(Cl)s2)S1` (stereo unspecified): the inhibition was 2.57%.

In the case of `COc1ccc(C(=O)Cc2cnn(-c3ccccc3)c2)c(O)c1`, the inhibition was -7.1%. Regarding `Cc1cc(C)c2c(n1)nn1c(N3CCOCC3)cc(C)nc21`, the inhibition is 10.7%. As for `Cc1nc(C)c(C(=O)Nc2cccc(C)c2C)o1`, the inhibition was 23.7%. As for `Cc1nnc(SC(C)C(=O)Nc2ccc(S(=O)(=O)NC3CCCCC3)cc2)s1` (stereo unspecified), the inhibition is 21.6%.

For the compound `CN(c1ccc(C(=O)NCc2ccccn2)cc1)S(C)(=O)=O`, the inhibition was -0.26%. As for `CCOc1ccc2c(c1)C(c1ccc(C)cc1)=NNC(c1ccc(C)cc1)=N2`, the inhibition is -14.6%. To `COc1ccc(S(=O)(=O)NCc2ccc(C(=O)N(C)Cc3ccco3)cc2)cc1` belongs 2.78%; to `O=C(c1cccnc1NCc1ccccc1)N1CCOCC1`, -6.49%; to `N#Cc1c(NC(=O)CSc2nc3ccccc3c(=O)n2Cc2ccco2)sc2c1CCCC2`, 61.9% [fluorescence artefact?] (active).

On to `COCCCn1c2nc3ccccc3nc2c2c(=O)n(Cc3ccc(Cl)cc3)c(C)nc21`, for which the inhibition is 22.2%. Consider `CC(C)(C)c1cc(=O)n2c(nc3ccccc32)[nH]1`, for which the inhibition was 11.3%. `COC(=O)c1cn(-c2ccccc2)nc1-c1cccnc1`: the inhibition is 1.49%. The same measure for `O=C(Cc1ccccc1)n1nc(-c2ccccc2)nc1NCc1ccco1`: -2.71%; for `O=C1N=C(N2CCCC2)S/C1=C\c1cccc(Br)c1`: -3.71%.

Take `C=C(C)Cn1c(SCC(=O)NCc2ccco2)nc2sc3c(c2c1=O)CCC3`: the inhibition is 7.04%.

For `Cc1ccc(OC(=O)c2ccccc2C(=O)OCC(F)(F)C(F)F)cc1`, the inhibition was -6.39%. For `O=C(CSc1nnnn1-c1ccccc1)NCc1ccco1`, the inhibition was 33.1%.

The values are drawn from PubChem BioAssay AID629 (Emory University Molecular Libraries Screening Center, 2007).
